This is part of a sample that, as a whole, favours compounds with a hit. Of some 79,000 tested, about 15% had one in any assay. Values without a mark were called inactive. The source made the active and inactive calls. Rule as the data show it: active = growth inhibition above about 70%; inactive = the rest.

A short description of assay [1]: NCI Yeast Anticancer Drug Screen. Data for the rad50 strain (AID 155).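 Also: 0% = growth of vehicle-only cultures of the same strain.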 The settings on record: S. cerevisiae rad50 strain growth inhibition; at 50.0 µM; active compounds read high. The procedure, abridged:
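Relative growth inhibition (compound vs vehicle) was measured in yeast with a defined repair-gene alteration.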

Assay [2] can be described thus: NCI Yeast Anticancer Drug Screen. Data for the mec2-1 strain (AID 157). The settings on record: S. cerevisiae mec2-1 strain, at 50.0 µM, active compounds read high. The procedure, abridged: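 Compounds were applied to mec2-1 yeast cells. Their growth was then compared with that of vehicle-treated cultures to give growth inhibition.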
A short description of assay [3]: NCI Yeast Anticancer Drug Screen. Data for the sgs1 mgt1 strain (AID 161).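 Also: 0% = growth of cultures given vehicle only.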 The note with it: S. cerevisiae sgs1 mgt1 strain, at 50.0 µM, active compounds read high. Summed up:
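Compounds are added to genetically altered yeast, and growth is compared with cultures given vehicle alone to give percent inhibition.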

The nature of assay [4]: NCI Yeast Anticancer Drug Screen. Data for the cln2 rad14 strain (AID 165).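 Also: 0% = growth equal to vehicle treated cultures.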 The note with it: S. cerevisiae cln2 rad14 strain, at 50.0 µM, active compounds read high. Summed up: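 Strain: cln2 rad14 yeast, altered in cell cycle control and DNA damage repair. Read-out: growth inhibition vs vehicle.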
The nature of assay [5]: NCI Yeast Anticancer Drug Screen. Data for the bub3 strain (AID 167). The settings on record: S. cerevisiae bub3 mutant strain, at 50.0 µM, active compounds read high. The procedure, abridged: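 Screening used yeast with an engineered genetic alteration affecting cell cycle control. Compound-exposed cultures were compared with vehicle cultures, and reduced growth was taken as inhibition.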

Assay [6] is described as follows: NCI Yeast Anticancer Drug Screen. Data for the mlh1 rad18 strain (AID 175). The note with it: S. cerevisiae mlh1 rad18 strain growth inhibition; at 50.0 µM; active compounds read high. Summed up:
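A repair-deficient yeast strain is exposed to test compound, and growth is scored relative to vehicle-treated controls.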

For the molecule `CCOP(=O)(OCC)Oc1ccc(SC)cc1`, the growth inhibition is -7.85% in assay [1]; -14.3% in assay [2]; -9.65% in assay [3]; -14.9% in assay [4]; 12.9% in assay [5]; -14.8% in assay [6].
As for `[Au].[NH-]CC[NH-].[NH-]CC[NH-]`, the growth inhibition in assay [1] is 9.45%; in assay [2] it was -5.5%; in assay [3], -17.4%; in assay [4], -7.05%; in assay [5] it was -0.55%; in assay [6] it was -12.5%.
In the case of `O=C1C(NCC(O)CO)=C(N2CC2)C(=O)C(NCC(O)CO)=C1N1CC1` (stereo unspecified), the growth inhibition in assay [1] is -0.05%; in assay [2], 7%; in assay [3], 1.15%; in assay [4], 4.55%; in assay [5], 8.8%; in assay [6], 25.6%.
Turning to `O=C1C(Br)=CC2(C=C1Br)CCN=c1c(O)c3c(c(O)c12)=NC=N3`, the growth inhibition in assay [1] is 27.3%; in assay [2], 15.7%; in assay [3], 20.5%; in assay [4], 19.1%; in assay [5], 12.7%; in assay [6], -9.4%.
Turning to `COC[n+]1cccc(C2CCC[N+]2(C)C)c1` (stereo unspecified), the growth inhibition in assay [1] was 6.35%; in assay [2] it was 1.25%; in assay [3], 6.8%; in assay [4] it was 9.9%; in assay [5] it was 1.8%; in assay [6], 15.5%.
`CCC1CCC2CCCC(C)N12` (stereo unspecified): the growth inhibition in assay [1] is 9.05%; in assay [2] it was 4.25%; in assay [3] it was -3.2%; in assay [4], 1.5%; in assay [5], 8.2%; in assay [6], 7.75%.
`O=P(O)(O)c1ccccc1`: the growth inhibition in assay [1] was -10.4%; in assay [2], -3.85%; in assay [3], 8.85%; in assay [4] it was -18.9%; in assay [5], 2.6%; in assay [6], 4.65%.
For the molecule `CCCCCCCCCSCP(=O)(OCC)OCC`, the growth inhibition was 99.5% (active) in assay [1]; 99.8% (active) in assay [2]; 99.7% (active) in assay [3]; 98.9% (active) in assay [4]; 99.5% (active) in assay [5]; 99.7% (active) in assay [6].
Regarding `CN1CCN(C)C12C=c1ccccc1=CC21CC1`, the growth inhibition in assay [1] is 5.05%; in assay [2] it was -15.9%; in assay [3], -45.6%; in assay [4], -2.65%; in assay [5] it was -39.9%; in assay [6], -8.15%.
As for `O=NN1CCCCC1`, the growth inhibition in assay [1] is -18.2%; in assay [2], 7.1%; in assay [3], 28.4%; in assay [4], -15.1%; in assay [5] it was 0.15%; in assay [6], 18.9%.
Turning to `CCP(c1ccccc1)c1ccccc1`, the growth inhibition is -0.4% in assay [1]; 12.4% in assay [2]; 13.1% in assay [3]; 0.95% in assay [4]; -40.8% in assay [5]; -12% in assay [6].
On to `ClCCN(CCCl)c1ccc(/C=N/c2nc(-c3ccccc3)cs2)cc1`, for which the growth inhibition was 45.6% in assay [1]; 27.9% in assay [2]; 65.4% in assay [3]; 47.4% in assay [4]; -1.75% in assay [5]; 60.9% in assay [6].
As for `CCOP(=O)(OCC)/C(C#N)=C/C=C/c1ccco1`, the growth inhibition is 2.65% in assay [1]; -21.3% in assay [2]; -30.7% in assay [3]; 4.2% in assay [4]; -40.1% in assay [5]; 1.8% in assay [6].
For the molecule `N#CC1OC1c1cccnc1` (stereo unspecified), the growth inhibition is 3.9% in assay [1]; -1.45% in assay [2]; -4.45% in assay [3]; 20.6% in assay [4]; 29.3% in assay [5]; -16.1% in assay [6].
`[C-]#[O+].[C-]#[O+].[C-]#[O+].[C-]#[O+].[Cr].c1ccc([As](CC[As](c2ccccc2)c2ccccc2)c2ccccc2)cc1`: the growth inhibition in assay [1] is 22.9%; in assay [2], 21.4%; in assay [3], 8%; in assay [4], 6.65%; in assay [5], 36.2%; in assay [6], 29.1%.
`F[C](F)(F)[Hg][c]1ccccc1`: the growth inhibition was 99.3% (active) in assay [1]; 99.7% (active) in assay [2]; 99.5% (active) in assay [3]; 98.8% (active) in assay [4]; 99.5% (active) in assay [5]; 99.3% (active) in assay [6].
For the molecule `CCCCSP(=O)(SCCCC)N1CCCCC1`, the growth inhibition in assay [1] was 98.9% (active); in assay [2], 99.2% (active); in assay [3], 98.8% (active); in assay [4], 97.8% (active); in assay [5], 98.8% (active); in assay [6], 99% (active).
Take `CS(=O)(=O)NC(=O)CBr`: the growth inhibition is -26.1% in assay [1]; -23.6% in assay [2]; -12.8% in assay [3]; 14.6% in assay [4]; -29.4% in assay [5]; -21.1% in assay [6].
Consider `O=C1NCCCC1(Cl)Cl`, for which the growth inhibition was 4.75% in assay [1]; -1.25% in assay [2]; 4.2% in assay [3]; -16.3% in assay [4]; -10.6% in assay [5]; 13.2% in assay [6].
`NC(=O)CCl`: the growth inhibition in assay [1] is 6%; in assay [2] it was -0.8%; in assay [3], -2.6%; in assay [4] it was -1.45%; in assay [5], 12.4%; in assay [6] it was -12.9%.
On to `COc1ccc(C(=O)/C=C/c2ccccc2)cc1`, for which the growth inhibition is 2.05% in assay [1]; -7.25% in assay [2]; 30.1% in assay [3]; 2.45% in assay [4]; 42.4% in assay [5]; 19.4% in assay [6].

The record behind these values is PubChem BioAssay (NCI).
